Bioassay records from PubChem.
RPL19A-GFP yeast: yeast TOR pathway RPL19A-GFP modulation | 330,000 tested, 0.3% active | S. cerevisiae RPL19A-GFP strain, flow cytometry, 3 h; hits give low values | percent response vs DMSO, % at 10 µM | AID 2025;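 active = percent response vs DMSO below 50%; inconclusive = fewer than 70 events counted for the yeast strain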;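 note: median channel GFP fluorescence of the barcoded RPL19A-GFP strain; lower means less RPL19A-GFP as with rapamycin TOR inhibition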
MEP2-GFP yeast: alters MEP2-GFP fluorescence in TOR pathway yeast screen; S. cerevisiae MEP2-GFP strain, flow cytometry GFP, 3 h; 100% = DMSO control level; GFP response vs DMSO, % at 10 µM; 330,000 tested, 0.51% active;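 active = GFP response versus DMSO above a set limit, roughly screen mean plus 3 SD, cut at about 180% in these data; inconclusive = fewer than 70 cells counted for a yeast strain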;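 note: median GFP fluorescence of the barcode-gated MEP2-GFP cells per well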
VLA-4 inh: inhibition in a human VLA-4 binding assay | P13612 | VLA-4 expressing cells, ligand binding flow cytometry | inhibition, % (about 7 µM as worked out from the volumes in the protocol) | 330,000 tested, 0.2% active | AID 2557; in the data active = inhibition above about 50%
AGP1 TOR yeast: modulators of TOR pathway AGP1-GFP in S. cerevisiae. S. cerevisiae AGP1-GFP multiplex flow cytometry, 3 h; GFP as percent of DMSO wells. GFP response vs DMSO, % at 10 µM. 320,000 tested, 0.02% active. AID 2066;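 active = GFP response relative to DMSO above a set limit, near screen average plus 3 SD, cut at about 150% in these data; inconclusive = fewer than 70 cells counted for the yeast strain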;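 note: median GFP channel fluorescence of the gated AGP1 strain per well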
CIT2 TOR yeast: alters CIT2-GFP fluorescence in TOR pathway yeast screen; AID 2029; 320,000 tested, 0.065% active; S. cerevisiae CIT2-GFP strain, flow cytometry, 3 h; 100 means same as DMSO wells; GFP response vs DMSO, % at 10 µM;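 active = GFP response relative to DMSO above a set limit, near the screen mean plus 3 SD, cut at about 150% in these data; inconclusive = Fewer than 70 cells measured for a yeast strain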;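 note: ratio of well median GFP fluorescence to mean of DMSO wells on the plate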
LAP4 TOR yeast: yeast TOR pathway LAP4-GFP modulation; S. cerevisiae LAP4-GFP multiplex, flow cytometry GFP, 3 h; median GFP as percent of DMSO wells; GFP response vs DMSO, % at 10 µM; 320,000 tested, 0.34% active; AID 2023;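 active = GFP response vs DMSO above a set limit, about the screen mean plus 3 SD, cut at about 150% in these data; inconclusive = under 70 cell events counted for the yeast strain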
LAP4-GFP pick2: reconfirmed LAP4-GFP TOR pathway modulator in yeast; shares compounds with LAP4 TOR yeast; S. cerevisiae LAP4-GFP strain, flow cytometry GFP, 3 h; GFP response vs DMSO, % at 10 µM; 590 tested, 20% active; AID 2621;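 active = GFP signal as percent of the solvent control above about 150%, meaning raised reporter expression, limit read from the data; inconclusive = fewer than 70 cells counted in the well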
MEP2-GFP pick2: yeast MEP2-GFP modulation, second cherry pick; shares compounds with LAP4 TOR yeast; S. cerevisiae MEP2-GFP strain, flow cytometry GFP, 3 h; GFP response vs DMSO, % at 10 µM; 590 tested, 10% active;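 active = GFP signal above 150% of the solvent control wells, that is a rise of more than half; inconclusive = fewer than 70 yeast cells counted in the well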;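 note: median channel GFP fluorescence of all gated yeast cells per well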
RPL19A-GFP pick2: yeast RPL19A-GFP TOR reporter modulation, second cherry pick. shares compounds with LAP4 TOR yeast. S. cerevisiae RPL19A-GFP strain, flow cytometry GFP, 3 h; hits give low values; 100% means same as DMSO wells. GFP response vs DMSO, % at 10 µM. 590 tested, 3% active;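 active = under 65% GFP response relative to DMSO; inconclusive = yeast strain with under 70 measured events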;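 note: median GFP channel fluorescence per well over the all cells gate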
CIT2-GFP pick2: second confirmation of modulators of TOR reporter CIT2-GFP in yeast | shares compounds with LAP4 TOR yeast | S. cerevisiae CIT2-GFP strain, flow cytometry GFP, 3 h; DMSO control wells read 100% | GFP response vs DMSO, % at 10 µM | 590 tested, 8% active;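 active = GFP response vs DMSO above about 150%, limit read from the data; inconclusive = fewer than 70 events counted for a yeast strain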;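 note: median green fluorescence per well over all gated yeast cells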
AGP1 GFP CP2: yeast AGP1-GFP TOR reporter modulation, second cherry pick | S. cerevisiae AGP1-GFP strain, flow cytometry GFP, 3 h | shares compounds with LAP4 TOR yeast | 590 tested, under 10 active | percent response vs DMSO, % at 10 µM | AID 2643;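 active = over 150 percent of DMSO response; inconclusive = yeast strain measured with under 70 events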;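 note: median GFP channel fluorescence over all cells without mother daughter split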
s288c autofluor: yeast s288c autofluorescence artifact, counter-screen | shares compounds with LAP4 TOR yeast | S. cerevisiae s288c, 520 nm autofluorescence, flow cytometry, 3 h; hits give high values; zero means same as solvent-only cells | fluorescence change (kMESF span) at 33 µM | 610 tested, under 10 active | AID 2757;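 active = fluorescence span over the dose series, or activity score, above about 33, limit read from the data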
A number is an active result; . = inactive; ? = inconclusive; [ ] = dose if it differs, or a comment. A selection: hits, their analogues and other compounds. The true share with any hit is near 1.1%.

SMILES	RPL19A-GFP yeast	MEP2-GFP yeast	VLA-4 inh	AGP1 TOR yeast	CIT2 TOR yeast	LAP4 TOR yeast	others
CCCCCCCCn1sccc1=O	.	.	.	.	.	207	LAP4-GFP pick2=180;MEP2-GFP pick2=185;RPL19A-GFP pick2=.;CIT2-GFP pick2=174;AGP1 GFP CP2=.;s288c autofluor=.
O=C1NC(=O)C(=Cc2ccc(-c3ccc(F)cc3O)o2)C(=O)N1	.	.	.	.	.	.
CC1CN(c2ccc([N+](=O)[O-])c(N3CCCCC3)c2)CCN1 (stereo not drawn)	.	.	.	.	.	.
COc1cc(O)c(C(=O)O)c(-c2cc(O)c(O)cc2C)c1	.	.	.	.	.	.
CC(C)CCNC(=O)CN1C(=O)CN=C(c2ccccc2)c2ccccc21	.	.	.	.	.	.
C[C@]12N[C@H](Cc3ccccc31)c1ccccc12	.	.	.	.	.	.
CCN1C[C@]2(COC(=O)c3ccccc3N)CC[C@H](OC)C34[C@@H]5C[C@H]6[C@H](OC)[C@@H]5[C@](O)(C[C@@H]6OC)[C@@](O)([C@H]13)[C@@H](OC)[C@@H]42	.	.	.	.	.	.
O=C(C1CCN(S(=O)(=O)c2ccccc2)CC1)N1CCC2(CC1)OCCO2	.	333[may fluoresce violet]	.	.	?	.
COCCNC(=O)CN1C(=O)C(C)N=C(c2ccccc2)c2cc(Cl)ccc21 (stereo not drawn)	.	196[may fluoresce violet]	.	.	?	.
Cc1ccc(OCC(=O)N2CCN(Cc3cccnc3)CC2)cc1	.	.	.	.	.	.
Cc1cccc(OP(=O)(NCc2ccccc2)Oc2cccc(C)c2)c1	.	.	.	.	.	.
O=C1NC(=O)C(=Cc2ccc(Sc3ccccc3)o2)C(=O)N1	.	.	.	.	.	164
C/C(=C\c1ccc(N(C)C)cc1)[N+](=O)[O-]	.	.	.	.	.	155	LAP4-GFP pick2=.;MEP2-GFP pick2=.;RPL19A-GFP pick2=.;CIT2-GFP pick2=.;AGP1 GFP CP2=.
O=C(c1cc(=O)[nH]c2ccc(Br)cc12)N1CCC2(CC1)OCCO2	.	212[may fluoresce violet]	.	.	?	.
CCCCCCCCc1ccc(O)cc1	.	.	.	.	.	.
O=C1/C(=C\c2ccc(Cl)c(Cl)c2)N2CCC1CC2	.	.	.	.	.	187
Cc1ccc(OCC(=O)NCCN2CCN(C(=O)COc3ccc(C)cc3)CC2)cc1	.	251[may fluoresce violet]	.	?	?	.
CCN(CC)S(=O)(=O)N1CCC(C(=O)N2CCC3(CC2)OCCO3)CC1	.	.	.	.	.	.
CN1C(=O)C(=Cc2ccc(Sc3ccccc3)o2)C(=O)N(C)C1=O	.	.	.	.	.	.
O=C1C(=O)c2ccccc2-c2ccccc21	.	.	.	.	.	.	s288c autofluor=.
CN1C(=O)C(=Cc2ccc(Sc3ccccc3)o2)C(=O)N(C)C1=S	.	.	.	.	.	176
